# Source: PubChem BioAssay (NCATS)
# Values without a mark were called inactive. Calls come from the whole dose curve; as a rule, active = well fitted activation curve with a large enough effect; inconclusive = small, poorly fitted or top-dose-only effect, or effect the other way; inactive = flat fitted curve, though single readings scatter.
# Assay: Cellular Toxicity (caspase-3) Renal Proximal Tubule (AID 667);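 note: cells exposed to compound for 16 hours at 37 °C before detection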
# Conditions: renal proximal tubule cells, primary cells freshly taken from rat, solvent-only wells 0%, staurosporine 100%; series mostly up to 91.7 µM; caspase-3 activation: at the top concentration
# Outline: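 Luminescent caspase 3/7 signal from peptide-aminoluciferin cleavage measures apoptosis in freshly isolated rat kidney proximal tubule cells after 16 h compound exposure. Concentration-response data are normalized to DMSO and 10 uM staurosporine, and AC50 values come from Hill equation fits.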
row,Structure (SMILES),caspase-3 activation [%]
1,c1cc(OCC2CO2)cc(OCC2CO2)c1 (stereo not drawn),-0.124
2,Cc1cc(Nc2ccc(O)cc2)ccc1N,-3.22
3,CN(C)c1ccc(C2(c3ccc(N(C)C)cc3)OC(=O)c3cc(N(C)C)ccc32)cc1,2.67
4,CO[C@H]1/C=C/O[C@@]2(C)Oc3c(C)c(O)c4c(O)c(c5c(c4c3C2=O)NC2(CCN(CC(C)C)CC2)N=5)=NC(=O)/C(C)=C\C=C\[C@H](C)[C@H](O)[C@@H](C)[C@@H](O)[C@@H](C)[C@H](OC(C)=O)[C@@H]1C,-3.72
5,O=C(OCC(COC(=O)c1ccccc1)(COC(=O)c1ccccc1)COC(=O)c1ccccc1)c1ccccc1,-7.46
6,ClC1=C(Cl)C(Cl)(Cl)C(Cl)=C1Cl,5.29
7,CC(=O)Nc1ccc(C(=O)CCl)cc1,-16.8
8,CC/C(=C(\c1ccccc1)c1ccc(OCCN(C)C)cc1)c1ccc(O)cc1,4.69
9,Nc1ccc2cc3ccccc3cc2c1,-2.46
10,c1ccc2c(c1)-c1cccc3c1c-2cc1ccccc13,-2.35
11,O=C=Nc1ccc(Cc2ccc(N=C=O)cc2)cc1,1.18
12,O=[N+]([O-])c1cc([N+](=O)[O-])c2ccc(S(=O)(=O)O)cc2c1O,-8.17
13,CCC(C)Nc1ccc(NC(C)CC)cc1 (stereo not drawn),1.96
14,CNc1ccc(O)cc1,-19.9
15,C=CC(=O)OCCOCCOC(=O)C=C,-4.53
16,O=C1OC2(c3cc(Br)c(O)c(Br)c3Oc3c2cc(Br)c(O)c3Br)c2c(Cl)c(Cl)c(Cl)c(Cl)c21,-8.34
17,Oc1ccc2cc(SSc3ccc4cc(O)ccc4c3)ccc2c1,-19.6
18,c1ccc2c(c1)ccc1cc3c(ccc4ccccc43)cc12,3.49
